Compounds with a hit are over-represented: about 6.8% of the library has one in this group of screens.
Pf Dd2 inh = P. falciparum Dd2 growth inhibition | SYBR Green, 72 h; stronger effect = lower value | activity change, % at 10 µM | 94,000 compounds, 2.3% hits | AID 1159554; in the data active = activity change below about -80%; inconclusive = no clear call, values can overlap the other calls
C diff growth = inhibitors of Clostridium difficile growth | Clostridium difficile clinical isolate growth, OD600, 24 h; stronger effect = lower value | growth activity, negative = inhibition, % at 16 µg/mL (by protocol) | 86,000 compounds, 0.25% hits | AID 1259249;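 active = mean growth activity at or below -80% and every replicate also at or below -80%; inconclusive = mean at or below -80% but some replicate above -80%; inactive = mean growth activity above -80%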;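 note: 0% = DMSO wells and -100% = levofloxacin 16 µg/mL wells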
T cruzi growth-1 = T. cruzi proliferation inhibition; inhibition, % at 8.34 µM; T. cruzi beta-gal in NIH3T3, GalScreen luminescence, 90 h; AID 624255; 77,000 compounds, 5.9% hits;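 active = mean inhibition above about 93%, with at least 55% of replicates each passing it, limit read from the data, passing the limit was not always enough; inconclusive = only one of those two conditions holds; inactive = neither condition holds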
T cruzi growth-2 = inhibitors of T. cruzi proliferation | shares compounds with T cruzi growth-1 | inhibition, % at 8.35 µM | T. cruzi beta-gal in NIH3T3, GalScreen luminescence, 90 h | 5,600 compounds, 72% hits | AID 651739;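 active = mean replicate inhibition above about 95% and at least 55% of replicates individually reaching it, limit read from the data; inconclusive = only one of the two criteria is met; inactive = neither criterion is met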
T cruzi growth-3 = Trypanosoma cruzi proliferation inhibition | shares compounds with T cruzi growth-1 | T. cruzi beta-gal in NIH3T3, GalScreen luminescence, 90 h | inhibition, % at 2.09 µM | 5,600 compounds, 21% hits | AID 651740;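 active = mean inhibition above about 95%, with at least 55% of replicates also reaching it, limit read from the data; inconclusive = meets just one of the two conditions; inactive = meets neither condition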;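 note: plate controls were neutral control median for no effect and positive control median for full effect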
3T3 cytotox = cytotoxicity in mouse NIH/3T3 fibroblasts. shares compounds with T cruzi growth-1. NIH/3T3 viability, CellTiter-Glo ATP luminescence, 90 h. cytotoxicity (signal decrease), % at 8.35 µM. 5,600 compounds, 14% hits;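 active = mean signal decrease across replicates above about 35% based on untreated-well scatter, with enough replicates individually passing, limit read from the data; inconclusive = no rule stated though some were filed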;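 note: 0% = median of neutral control wells and 100% = median of positive control wells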
NIH3T3 tox 2 = NIH/3T3 (mouse) viability loss; shares compounds with T cruzi growth-1; NIH/3T3 viability, CellTiter-Glo ATP luminescence, 90 h; inhibition, % at 24.9 µM; 5,600 compounds, 56% hits; AID 651744;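 active = mean loss of cell viability signal at or above a set limit, and enough replicates individually reaching it; inconclusive = meets only the mean limit or only the replicate share; inactive = meets neither condition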;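 note: 0% = median of neutral control wells and 100% = median of positive control wells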
Numbers without * were called inactive; ? = inconclusive; . = no result shown.

SMILES	Pf Dd2 inh	C diff growth	T cruzi growth-1	T cruzi growth-2	T cruzi growth-3	3T3 cytotox	NIH3T3 tox 2
Cc1noc(C)c1S(=O)(=O)N(C)C[C@H]1OCCCC[C@H](C)Oc2ccc(NC(=O)Nc3cccc4ccccc34)cc2C(=O)N([C@H](C)CO)C[C@@H]1C	-41.5	-10.6	115.6*	100.7*	41.4	2.0	34.5*
C[C@@H]1CCCCO[C@@H](CN(C)S(=O)(=O)c2ccc(Cl)cc2)[C@H](C)CN([C@@H](C)CO)C(=O)c2cc(NC(=O)NC3CCCCC3)ccc2O1	.	-0.1	100.4*	110.7*	84.7	8.9	10.6
Cc1cccc(-c2ccc([C@H]3[C@H](CO)N4CCCCN(Cc5ccncc5)C[C@@H]34)cc2)c1	-19.4	-4.8	?	101.4*	47.2	23.2	105.4*
O=C([C@@H]1[C@@H](CO)[C@@H]2Cn3c(ccc(-c4ccccc4)c3=O)[C@@H]2N1CCC(F)(F)F)N1CCOCC1	5.0	1.7	27.3	.	.	.	.
C[C@@H]1CN([C@@H](C)CO)C(=O)c2cc(C#Cc3ccc(F)cc3)cnc2O[C@@H]1CN(C)C	-53.9	5.2	37.7	.	.	.	.
COc1cccc(-c2ccc3c(c2)[C@H]2[C@H](CCN2C(=O)Nc2ccccc2OC)[C@H](CO)N3C)c1	-26.4	13.6	85.8	.	.	.	.
C[C@H](CO)N1C[C@H](C)[C@H](CN(C)S(C)(=O)=O)Oc2cc(C3=CCCCC3)ccc2S1(=O)=O	29.0	13.3	88.2	.	.	.	.
Cc1noc(C)c1S(=O)(=O)N(C)C[C@H]1OCCCC[C@@H](C)Oc2ccc(NC(=O)Cc3ccccc3)cc2C(=O)N([C@H](C)CO)C[C@@H]1C	-4.8	3.5	-10.5	.	.	.	.
C[C@@H]1CCCCO[C@@H](CN(C)S(=O)(=O)c2ccc(F)cc2)[C@@H](C)CN([C@H](C)CO)C(=O)c2cc(NC(=O)Nc3ccc(F)cc3)ccc2O1	-46.3	-1.6	-9.4	.	.	.	.
COc1ccc(-c2ccc3c(c2)[C@@H]2[C@@H](CCN2C(=O)c2ccncc2)[C@@H](CO)N3C)cc1	-0.5	-1.9	97.8*	101.4*	84.1	9.2	14.9
Cc1ccc(S(=O)(=O)N(C)C[C@H]2OCCCC[C@@H](C)Oc3ccc(NS(=O)(=O)c4ccc(Cl)cc4)cc3C(=O)N([C@H](C)CO)C[C@H]2C)cc1	-80.3*	5.4	108.3*	98.3*	109.2*	-20.2	-8.8
Cc1cc(C(=O)Nc2cccc3c2O[C@H](CN(C)C)[C@@H](C)CN([C@H](C)CO)C3=O)n(C)n1	14.9	-1.9	12.6	.	.	.	.
COc1cccc(-c2ccc3c(c2)[C@@H]2[C@@H](CCN2C(=O)C2CC2)[C@@H](CO)N3)c1	-64.9	-14.4	.	.	.	.	.
COc1ccccc1-c1ccc([C@@H]2[C@@H](C#N)N(C(=O)CN(C)C)[C@H]2CO)cc1	1.4	0.2	57.9	.	.	.	.
C[C@H]1CN([C@@H](C)CO)C(=O)c2cccc(NC(=O)C3CCOCC3)c2O[C@H]1CN(C)Cc1ccccc1	31.1	1.5	3.2	.	.	.	.
COCC(=O)N(C)C[C@@H]1Oc2cc(C#CC3CCCC3)ccc2S(=O)(=O)N([C@@H](C)CO)C[C@H]1C	-30.5	.	23.3	.	.	.	.
CNC[C@H]1Oc2ccc(NC(=O)Nc3ccc4c(c3)OCO4)cc2CC(=O)N([C@@H](C)CO)C[C@@H]1C	-6.2	-1.2	77.7	.	.	.	.
C[C@@H]1CN([C@H](C)CO)S(=O)(=O)c2ccc(C#Cc3cccc(F)c3)cc2O[C@H]1CN(C)C	-6.4	13.8	66.8	.	.	.	.
CC(C)CC#Cc1ccc2c(c1)O[C@@H](CN(C)C(=O)Nc1ccccc1F)[C@H](C)CN([C@@H](C)CO)S2(=O)=O	-59.9	-23.4	108.3*	107.6*	75.8	24.5	100.6*
Cc1ccc(S(=O)(=O)Nc2ccc3c(c2)C(=O)N([C@H](C)CO)C[C@H](C)[C@@H](CN(C)CC2CC2)OCCCC[C@H](C)O3)cc1	-6.4	-3.5	56.5	.	.	.	.
Cc1ccc(S(=O)(=O)N(C)C[C@@H]2OCCCC[C@H](C)Oc3ccc(NS(=O)(=O)c4ccc(Cl)cc4)cc3C(=O)N([C@@H](C)CO)C[C@@H]2C)cc1	-41.2	3.1	117.6*	103.8*	115.3*	-5.2	-18.1
C[C@H](CO)N1C[C@H](C)[C@@H](CN(C)C(=O)c2ccccc2)Oc2cc(C3=CCCC3)ccc2S1(=O)=O	-41.8	-1.7	83.1	.	.	.	.
C[C@@H]1CN([C@@H](C)CO)C(=O)c2cc(NC(=O)NC3CCCCC3)ccc2O[C@@H](C)CCCCO[C@H]1CN(C)S(=O)(=O)c1ccc(F)cc1	-54.6	12.6	?	48.5	7.7	6.3	3.8
CC(C)NC(=O)N(C)C[C@@H]1Oc2ccc(NS(C)(=O)=O)cc2C(=O)N([C@@H](C)CO)C[C@@H]1C	35.6	0.0	-29.8	.	.	.	.
COc1cccc(-c2ccc([C@H]3[C@H](CO)N4CCCCN(C(=O)c5ccc6c(c5)OCO6)C[C@@H]34)cc2)c1	0.3	9.9	109.4*	101.5*	44.6	39.8*	72.4*
SMILES	Pf Dd2 inh	C diff growth	T cruzi growth-1	T cruzi growth-2	T cruzi growth-3	3T3 cytotox	NIH3T3 tox 2
C[C@H]1CN([C@@H](C)CO)C(=O)c2cc(-c3ccc(C(=O)N(C)C)cc3)cnc2O[C@H]1CN(C)C(=O)C1CC1	30.1	-2.5	0.4	.	.	.	.
COc1ccc(NC(=O)Nc2ccc3c(c2)C(=O)N([C@@H](C)CO)C[C@H](C)[C@H](CN(C)Cc2ccccc2)OCCCC[C@@H](C)O3)cc1	-55.9	7.4	89.0	.	.	.	.
C[C@H](CO)N1C[C@H](C)[C@H](CN(C)C(=O)Nc2ccccc2)Oc2ccc(NC(=O)Nc3ccc(F)cc3)cc2C1=O	-4.9	-2.8	3.0	.	.	.	.
N#C[C@H]1[C@@H](c2ccc(C#CC3CC3)cc2)[C@@H](CO)N1S(=O)(=O)c1ccccc1	-13.2	5.5	96.3*	106.6*	62.7	-6.6	35.7*
COCC(=O)N1CCCCN2[C@H](CO)[C@@H](c3ccc(-c4ccc(C)cc4)cc3)[C@H]2C1	14.1	-7.4	-8.1	.	.	.	.
C[C@H]1CN([C@@H](C)CO)C(=O)Cc2cc(NC(=O)Cc3cn(C)c4ccccc34)ccc2O[C@H]1CN(C)C(=O)Nc1cccc2ccccc12	-33.2	-1.9	28.5	.	.	.	.
O=C(Nc1ccccc1)N1CCCCN2[C@@H](CO)[C@@H](c3ccc(C#Cc4ccccn4)cc3)[C@@H]2C1	-30.1	-0.5	100.8*	110.2*	104.6*	-3.3	16.0
CCCC#Cc1ccc([C@H]2[C@@H](CO)N3CCCCN(Cc4ccncc4)C[C@H]23)cc1	-70.8	17.5	49.3	.	.	.	.
CC(C)CC#Cc1ccc2c(c1)O[C@@H](CN(C)C(=O)Nc1ccccc1F)[C@@H](C)CN([C@H](C)CO)S2(=O)=O	-77.6	-6.2	107.7*	106.2*	?	-12.6	98.8*
C[C@@H]1CCCCO[C@H](CN(C)C(=O)Cc2ccccc2)[C@@H](C)CN([C@@H](C)CO)C(=O)c2cc(N(C)C)ccc2O1	-21.9	-5.9	96.8*	45.7	27.3	-39.9	-13.4

Screening data as filed in PubChem BioAssay.
